The text below walks through data of ChEMBL document CHEMBL4513216, “Probing the Open Global Health Chemical Diversity Library for Multistage-Active Starting Points for Next-Generation Antimalarials” (ACS Infect Dis, 2020).

About 8,600 (12%) of roughly 69,000 compounds showed an effect of 50% or more. For the sample, strong results were picked, then their nearest neighbours and some compounds at random.

The assay deals with Plasmodium berghei. Kind of assay: Screen against P. berghei liver stage (PbLuc), transformed with Luciferase, at 10uM. In kind it is functional, HepG2. The conditions noted are these: tested at 10 uM.
Turning to `CCNc1nnc(SCC(=O)N2CCN(Cc3ccc(Cl)s3)CC2)s1`, the INHIBITION was determined as 40.5%. Take `CC(C)(CO)CCCNC(=O)NC1(C)Cc2ccccc2C1`: the INHIBITION is 47.2%.

With `COCCn1c2c(ccc1=O)CCN(C(=O)Cc1ccsc1)CC2`, the INHIBITION was 27.5%. As to `O=C(NCCNc1cnccn1)N1CCN(c2nccs2)CC1`, the INHIBITION is 29.2%. Regarding `CN(C)C(=O)N1C[C@H]2CC[C@@H](C1)N(Cc1ccc3nsnc3c1)C2`, the INHIBITION is 21.8%. Then `NC(=O)CNC(c1ccccc1)c1ccccc1`, with 6.67%.

For the compound `Cc1csc(CN2CC(CO)Oc3ccccc32)n1` (stereo not given), the INHIBITION is reported as 24.3%. Regarding `CNc1nc(CNC(=O)Nc2cccc(CN(C)C)c2)cs1`, the INHIBITION was -0.74%.

In the case of `CCOCCNC(=O)c1cnc(Sc2nccn2C)c(Cl)c1`, the INHIBITION turned out to be 50.8%.

As to `CCOCCC(=O)N1CCN(CC(C)O)CC1` (stereo not given), the INHIBITION stood at 29.4%. Turning to `CCOCC1c2c(ncn2C(C)C)CCN1C(=O)C1CC1` (stereo not given), the INHIBITION stood at 76.4%. `CNC(=O)C(NC(=O)c1ccn(C)c(=O)c1)c1ccccc1` (stereo not given): the INHIBITION is -25.9%.

Consider `O=C(c1ccc(Cn2cnnn2)cc1)N1CCC(c2ccncc2)CC1`, for which the INHIBITION is -23%. As for `O=C1CN(c2cc(-c3ccccc3F)nc3ccnn23)CCCN1`, the figure is 6.11%; as for `CCn1cc(Cl)c(C(=O)NCCCN(C)C)n1`, 39.1%.

As to `NC(=O)c1ccc(-n2ccnc2-c2cccc(O)c2)cc1N1CCCC1`, the INHIBITION is 63.5%. With `CCC[C@H]1CN(CCS(C)(=O)=O)C[C@@H]1NC(=O)c1cc(CC)on1`, the INHIBITION came to 50.1%. For the compound `Cc1c(C(C)NC2CSCCSC2)cnn1-c1ccc(F)cc1F` (stereo not given), the INHIBITION is 43.7%.

With `CCCc1nnc2sc(-c3cc(C(C)C)n[nH]3)nn12`, the INHIBITION was found to be 35.7%. As for `Cc1ncc(CC(=O)N2CCC3(CCC(=O)N(CCO)C3)CC2)c(=O)[nH]1`, the INHIBITION is recorded as 46.1%. `Cc1ccsc1C(=O)Nc1cnn(CC(=O)NC2CCCC2)c1`: the INHIBITION was found to be -4.63%.

Turning to `Cc1cncc(NC(=O)c2ccc(CN3CCC(CO)CC3)cc2)c1`, the INHIBITION was -12.4%. As for `Cc1noc(CS(=O)(=O)C/C=C/c2ccccc2)n1`, the figure is 60.2%; as for `c1cnn(CC2CN(Cc3nc(C4CC4)no3)CCO2)c1` (stereo not given), -12.2%. On to `Cc1ccoc1C(=O)N1CCCC(c2cc(C(F)(F)F)[nH]n2)C1` (stereo not given), for which the INHIBITION is on record as 62.6%. Then `CC(C)(C)OC(=O)NCCNC(=O)c1ccc(-c2ccco2)[nH]c1=O`, with 7.12%; and `CCOC(=O)CN1C(=O)CN(S(C)(=O)=O)CCC(OC)c2ccccc21` (stereo not given), with 54.8%; and `Cc1oc(-c2ccco2)nc1CN1CCc2cnc(C(C)C)nc2C1`, with 21.9%. Consider `O=C(CN1CCc2c(ncn2C2CC2)C1)NC1CCOCC1`, for which the INHIBITION was 5.7%. Then `OC1(CN2CCC(Oc3cccc(C(F)(F)F)c3)CC2)CNCCOC1` (stereo not given), with 37.1%; and `Cc1cc(C)n(CC2CCCN2C(=O)CCc2nccs2)n1` (stereo not given), with 31.1%; and `O=C(NCC1CC1)C1=NOC2(CCN(S(=O)(=O)Cc3ccccc3)C2)C1` (stereo not given), with 22.5%.

With `COc1ccc(CC(=O)NCCCc2nnc3nc(C)cc(C)n23)cc1`, the INHIBITION amounted to 52.7%. Regarding `COc1ccc(C2=CCN(C(=O)CN(C)S(C)(=O)=O)CC2)cc1`, the INHIBITION is recorded as -11.4%. Consider `NC(=O)c1cnc2n1CCN(C(=O)c1ccc(Cn3cccc3)cc1)C2`, for which the INHIBITION is given as 15.5%. In the case of `CCN1CCCC(CNC(=O)CCc2ccc(OC)c(F)c2)C1` (stereo not given), the INHIBITION is given as 11.5%. Take `CC(=O)c1cc(CN2C[C@@H](N(C)C)[C@H](C(C)C)C2)cs1`: the INHIBITION is 13.7%. In the case of `O=C1N(c2ccsc2)CCC12CCCN(CC1CC1)C2` (stereo not given), the INHIBITION is 57.9%. For `Cc1cc(CN2CCCC2)cc(Oc2nc(C)cnc2C)c1`, the INHIBITION was determined as 89.4%. Regarding `CCc1csc(CNC2CCN(Cc3ccccc3)C2)n1` (stereo not given), the INHIBITION came out at 64%. Take `c1ccc(CN2CCC(NCCc3ccc4c(c3)CCO4)CC2)nc1`: the INHIBITION came out at 25.7%.

Take `CSCCC(=O)N1CCN(CC(O)C(C)(C)C)CC1` (stereo not given): the INHIBITION is -46.4%. Then `COc1cccc(OCC(=O)NCc2ccc3[nH]c(=O)[nH]c3c2)c1`, with 12.6%; and `CNS(=O)(=O)c1ccc(CNC(=O)C2CCCO2)cc1` (stereo not given), with 54.3%.

Take `Cc1ccc(NC2CCN(C(=O)CCc3cscn3)CC2)nn1`: the INHIBITION is 7.12%. As for `CN1CC(=O)N(c2cccc(F)c2)CC12CCN(CC1CC1)C2` (stereo not given), the figure is 19.5%. For the compound `CN(Cc1ccco1)C[C@H]1OC[C@@H]2CCN(Cc3cccnc3)C[C@@H]21`, the INHIBITION turned out to be 41.4%. As to `O=C(O)c1c[nH]c2cc(NS(=O)(=O)c3ccc(Cl)cc3F)ccc12`, the INHIBITION is on record as -2.19%.

For `COc1ccccc1OC1CCN(Cc2cccnc2)CC1`, the INHIBITION was 5.91%. On to `CN1CCN(C(=O)c2ccccc2)CC(Cc2cc(N(C)C)ncn2)C1` (stereo not given), for which the INHIBITION is 21.1%.

For the compound `Cn1nc(Cn2cccn2)c2c1CN(C1CCOCC1)C2`, the INHIBITION is recorded as 44.2%. For the compound `Cn1nccc1CNC(=O)Cn1nc(C(F)(F)F)cc1C1CC1`, the INHIBITION is given as 1.11%. Regarding `Cc1nc(CC(=O)N2CCC(c3nn(C)c4ncccc34)CC2)cs1`, the INHIBITION was determined as 26.8%. In the case of `CS(=O)(=O)NC[C@]12COC[C@H]1CN(Cc1ccc3c(c1)OCO3)C2`, the INHIBITION is reported as 38.5%. For `CN1CCN(c2ccc(NC(=O)c3ccccn3)c(C(F)(F)F)c2)CC1`, the INHIBITION is -78.3%.

In the case of `Clc1ccccc1CN1CCc2nc(C3CCNCC3)ncc2C1`, the INHIBITION is recorded as 23.2%. On to `O=C(Cn1ccc(=O)cc1)N1C[C@@H]2CC[C@H]1CN(c1ncccn1)C2`, for which the INHIBITION is given as 15.3%. For `O=C(C1=CCCC1)N1CCC2(CC1)CC(Oc1cccnc1)CO2` (stereo not given), the INHIBITION was 41.3%. Consider `Cc1cc(C)n(C2CCCN(C(=O)CCc3nccs3)C2)n1` (stereo not given), for which the INHIBITION is on record as 21.6%. On to `COc1ccc(CNC(C)c2ccc(Cl)cc2)c(OC)c1OC` (stereo not given), for which the INHIBITION came to 56%.

Take `O=C(NCC(CO)Cc1ccc(Cl)cc1)c1ccncc1Cl` (stereo not given): the INHIBITION was determined as 5.21%. For `CCC(=O)NCc1cc(Br)c(OC)c(OC)c1`, the INHIBITION was determined as -4.74%. Then `Cc1ccnc(CC(C)N(C)c2cc(CCN)nc(C)n2)c1` (stereo not given), with 45.2%; and `CC(=O)N1CCC(c2cncc(N3CCCCCC3)n2)CC1`, with 17.4%. For the compound `CC(C)CCN(C)Cc1ccccc1-c1nc(C(C)C)cc(=O)[nH]1`, the INHIBITION is listed as -6.83%.
